In the supplement of paper PMC5641865, “A screen for kinase inhibitors identifies antimicrobial imidazopyridine aminofurazans as specific inhibitors of the Listeria monocytogenes PASTA kinase PrkA” (The Journal of Biological Chemistry, 2017) one finds growth inhibition data, which are given here for 83 compounds.

“And” between values parts separate entries of the source, which are not always exact repeats. Identical values can stand only once. ± gives the standard deviation of the averaged measurements.

The test system of the test is Listeria monocytogenes 10403S. The test can be described thus: growth inhibition relative to ceftriaxone-alone control; higher = stronger potentiation of ceftriaxone growth inhibition. The following applies: 10 µM; ceftriaxone 1 ug/ml; 12 h.
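Note: End-point A600 read in BHI broth at 37 °C with 2% DMSO, inhibition computed as (1 − OD with compound plus ceftriaxone ÷ OD with ceftriaxone only) × 100.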

On to `COc1cc2c(Oc3ccc(NC(=O)C4(C(=O)Nc5ccc(F)cc5)CC4)cc3F)ccnc2cc1OCCCN1CCOCC1`, for which the growth inhibition is 80.2 ± 4.3%.

For `O=S(=O)(CCOCc1ccc(-c2ccc3ncnc(Nc4ccc(OCc5cccc(F)c5)c(Cl)c4)c3c2)o1)c1ccccc1`, the growth inhibition was -11.6 ± 11%.

Consider `NS(=O)(=O)c1ccc(N/N=C2\C(=O)Nc3cccc(CCc4ccncc4)c32)cc1`, for which the growth inhibition is -4.56 ± 8.2%.

For the compound `NS(=O)(=O)c1cccc(-c2ccc3c(NC(=O)C4CC4)n[nH]c3c2)c1`, the growth inhibition came out at 0.81 ± 3.7%.

For `CNC(=O)c1cncc(/C=C/c2c(C)cccc2C)c1`, the growth inhibition was -1.2 ± 3.7%.

As for `COc1cc(Nc2c(C#N)cnc3cc(OCCCN4CCN(C)CC4)c(OC)cc23)c(Cl)cc1Cl` [Bosutinib (SKI-606)], the growth inhibition was determined as 72.2 ± 1.1%.

With `Nc1nonc1-c1nc2cnccc2n1C1CC1`, the growth inhibition is -9.63 ± 4.1%.

As for `CC1=C(C(=O)Nc2ccc3[nH]ncc3c2)C(c2ccc(Cl)c(Cl)c2)CC(=O)N1` (stereo not drawn), the growth inhibition was -13 ± 9.9%.

Take `NS(=O)(=O)c1ccc(-c2cc3ccncc3cc2OCc2ccccc2)cc1`: the growth inhibition was -3.99 ± 6.9%.

For the compound `c1ccc(Nc2ncc(-c3ccccc3)o2)cc1`, the growth inhibition was determined as 2.45 ± 0.39%.

For `COc1cc(C=NNc2ncnc3c2cnn3Cc2ccccc2)ccc1O`, the growth inhibition was -10.8 ± 3.7%.

`CO[C@H]1C[C@@H]2CC[C@@H](C)[C@@](O)(O2)C(=O)C(=O)N2CCCC[C@H]2C(=O)O[C@H]([C@H](C)C[C@@H]2CC[C@@H](OCCO)[C@H](OC)C2)CC(=O)[C@H](C)/C=C(\C)[C@@H](O)[C@@H](OC)C(=O)[C@H](C)C[C@H](C)/C=C/C=C/C=C/1C` [Everolimus (RAD001)]: the growth inhibition is 27.5 ± 19%.

On to `CC(C)(C)c1nc(-c2cccc(NS(=O)(=O)c3c(F)cccc3F)c2F)c(-c2ccnc(N)n2)s1`, for which the growth inhibition worked out at 56.2 ± 26%.

As for `O=C1NC(=O)/C(=C/c2ccc(-c3ccc(F)cc3O)o2)S1`, the growth inhibition stood at 70.7 ± 9.8%.

As for `CCS(=O)(=O)Nc1ccc2c(c1)/C(=C(/Nc1ccc(CN3CCCCC3)cc1)c1ccccc1)C(=O)N2` [Hesperadin], the growth inhibition amounted to 19.3 ± 11%.

For the compound `COc1cc(Nc2ncc3c(C)nc(-c4cccc(Oc5ccccc5)c4)n3n2)cc(OC)c1OC`, the growth inhibition was -18.3 ± 17%.

As for `C=CC(=O)Nc1cc2c(Nc3ccc(F)c(Cl)c3)ncnc2cc1OCCCN1CCOCC1` [CI-1033 (Canertinib)], the growth inhibition turned out to be 21.5 ± 6.1%.

For the compound `C#Cc1cccc(Nc2ncnc3cc(OCCOC)c(OCCO)cc23)c1`, the growth inhibition is 19.2% and 5.86%.

As for `CN1CCC(n2cnc(-c3ccc(F)cc3)c2-c2ccnc(N)n2)CC1`, the growth inhibition was -0.672 ± 2%.

`CC(=O)Nc1cccc(C#Cc2cncnc2Nc2ccc(OCc3cccc(F)c3)c(Cl)c2)c1`: the growth inhibition is -15 ± 2.5%.

For `NS(=O)(=O)c1ccc(-c2ccc3c(NC(=O)C4CC4)n[nH]c3c2)cc1`, the growth inhibition was -10.8 ± 16%.

Regarding `Cc1cccc(-c2n[nH]cc2-c2ccc3ncccc3n2)n1`, the growth inhibition was -9.12 ± 7.3%.

As to `COc1cc2nccc(Oc3ccc(NC(=O)C4(C(=O)Nc5ccc(F)cc5)CC4)cc3)c2cc1OC` [XL-184 (Cabozantinib)], the growth inhibition turned out to be 30.5 ± 5.4%.

`CO[C@H]1C[C@@H]2CC[C@@H](C)[C@@](O)(O2)C(=O)C(=O)N2CCCC[C@H]2C(=O)O[C@H]([C@H](C)C[C@@H]2CC[C@@H](OP(C)(C)=O)[C@H](OC)C2)CC(=O)[C@H](C)/C=C(\C)[C@@H](O)[C@@H](OC)C(=O)[C@H](C)C[C@H](C)/C=C/C=C/C=C/1C` [Deforolimus (Ridaforolimus)]: the growth inhibition stood at 39.2 ± 14%.

Consider `COc1cc(Nc2ncc(-c3ccccc3)o2)cc(OC)c1`, for which the growth inhibition was determined as 17 ± 3.9%.

Take `c1cncc(CN2CCC(n3ncc4c(N5CCOCC5)nc(-c5ccc6[nH]ccc6c5)nc43)CC2)c1`: the growth inhibition turned out to be 37.1 ± 17%.

`COc1ccc(-c2cc3c(C)nc(N)nc3n([C@H]3CC[C@H](OCCO)CC3)c2=O)cn1`: the growth inhibition is 12.2 ± 9.5%.

With `NC(=O)Nc1cc(-c2cccc(F)c2)sc1C(=O)N[C@H]1CCCNC1`, the growth inhibition was 16.7 ± 12%.

Turning to `Cc1cc(Nc2cc(N3CCN(C)CC3)nc(Sc3ccc(NC(=O)C4CC4)cc3)n2)n[nH]1` [VX-680 (MK-0457, Tozasertib)], the growth inhibition is 52.7 ± 17%.

Turning to `c1cc(-c2cnn3nc(N4CCOCC4)ccc23)nc(NC2CC2)n1`, the growth inhibition was -1.92 ± 0.84%.

Consider `Cc1ccc2c(c1)/C(=N/Nc1ccc(S(N)(=O)=O)cc1)C(=O)N2`, for which the growth inhibition is 2.4 ± 3.2%.

In the case of `COc1cc2nccc(Oc3ccc(NC(=O)NC4CC4)c(Cl)c3)c2cc1C(N)=O` [E7080 (Lenvatinib)], the growth inhibition turned out to be 5.83 ± 14%.

For the compound `O=C(NOCC(O)CO)c1cc(Br)c(F)c(F)c1Nc1ccc(I)cc1F` (stereo not drawn), the growth inhibition came out at 100 ± 5.2%.

Take `CCN1CCN(c2ccc(Nc3cc(N(C)C(=O)Nc4c(Cl)c(OC)cc(OC)c4Cl)ncn3)cc2)CC1`: the growth inhibition worked out at 12.2 ± 5.4%.

As for `Clc1ccc(C2(c3ccc(-c4cn[nH]c4)cc3)CCNCC2)cc1`, the growth inhibition amounted to 100 ± 1.4%.

As for `COc1ccc2c(-c3ccnc(Nc4cccc(OC(F)(F)F)c4)n3)cnn2n1`, the growth inhibition was -7.53 ± 17%.

Regarding `O=C(Nc1ccc(OC(F)(F)F)cc1)c1sccc1NCc1ccnc2ccccc12`, the growth inhibition turned out to be 35.9 ± 3.9%.

Turning to `CCn1c(-c2nonc2N)nc2cnc(Oc3cccc(NC(=O)c4ccc(OCCN5CCOCC5)cc4)c3)cc21`, the growth inhibition is 0.09 ± 1.7%.

For the compound `Nc1nccc(-c2c(-c3ccc(F)cc3)ncn2C2CCC(O)CC2)n1` (stereo not drawn), the growth inhibition is -2.07 ± 1.6%.

`CNC(=O)c1sc(-n2cnc3cc(OC)c(OC)cc32)cc1OCc1ccccc1C(F)(F)F`: the growth inhibition was -11 ± 18%.

For `CCn1c(-c2nonc2N)nc2c(N3CCCC3)nccc21`, the growth inhibition came out at 18.7 ± 38%.

As for `COc1cc2ncn(-c3cc(O[C@H](C)c4ccccc4Cl)c(C(N)=O)s3)c2cc1OC`, the growth inhibition was -3.78 ± 5.6%.

As to `Cc1ccc(NC(=O)c2cccc(N(C)C)c2)cc1NC(=O)c1ccc(O)cc1`, the growth inhibition stood at 29.5 ± 12%.

Take `Cc1cc(C)c(/C=C2\C(=O)Nc3ccccc32)[nH]1` [Semaxanib (SU5416)]: the growth inhibition was -4.38 ± 12%.

As to `Cc1ccc2c(-c3ccnc(Nc4cccc(C(F)(F)F)c4)n3)c(-c3ccccc3)nn2n1`, the growth inhibition was -3.53 ± 4.7%.

With `Nc1nccc(-c2c(-c3ccc(F)cc3)ncn2CCCN2CCOCC2)n1`, the growth inhibition is -1.02 ± 0.073%.

As to `CN(C)C(=O)O[C@@H]1CN[C@@H](C#Cc2cc3ncnc(Nc4ccc(OCc5cccc(F)c5)c(Cl)c4)c3s2)C1`, the growth inhibition is -5.56 ± 8.1%.

As to `C[C@]1(O)C[C@@H](c2nc(-c3ccc4ccc(-c5ccccc5)nc4c3)c3c(N)nccn32)C1` [Linsitinib (OSI-906)], the growth inhibition came out at 56.8 ± 25%.

Turning to `CN1CCN(c2ccc3nc(-c4c(N)c5c(F)cccc5[nH]c4=O)[nH]c3c2)CC1` [Dovitinib (TKI-258)], the growth inhibition is 1.47 ± 0.1%.

For `Fc1ccc(-c2nn3ccccc3c2-c2ccncc2)cc1`, the growth inhibition turned out to be 20.7 ± 8.6%.

Consider `COc1cc(N2CCN(C(C)C)CC2)ccc1Nc1nc(Nc2ccc(F)cc2C(N)=O)c2cc[nH]c2n1`, for which the growth inhibition was -11.9 ± 7%.

Regarding `NCc1ccc(-n2c(-c3nonc3N)nc3cnccc32)cc1`, the growth inhibition is -4.5 ± 3.6%.

For the compound `CC(C)(C)c1cnc(CSc2cnc(NC(=O)C3CCNCC3)s2)o1`, the growth inhibition worked out at 29.5 ± 24%.

With `COc1cc(Nc2ncc(F)c(Nc3ccc4c(n3)NC(=O)C(C)(C)O4)n2)cc(OC)c1OC`, the growth inhibition was 9.08% and 0.52%.

Consider `CS(=O)(=O)Nc1ccc(-c2ccc3c(NC(=O)C4CC4)n[nH]c3c2)cc1`, for which the growth inhibition was determined as 38.6 ± 43%.

Turning to `CC(C)c1ccc(Nc2nccc(-c3cnn4ncccc34)n2)cc1`, the growth inhibition was -0.923 ± 0.22%.

Turning to `Nc1ccc(-c2ccc3ncc4ccc(=O)n(-c5cccc(C(F)(F)F)c5)c4c3c2)cn1` [Torin 2], the growth inhibition was -20 ± 12%.

For `Cc1c(CN2CCN(C(=O)[C@H](C)O)CC2)sc2c(N3CCOCC3)nc(-c3cnc(N)nc3)nc12`, the growth inhibition worked out at 22.8 ± 8.1%.

Consider `Cc1cnc(Nc2ccc(OCCN3CCCC3)cc2)nc1Nc1cccc(S(=O)(=O)NC(C)(C)C)c1`, for which the growth inhibition turned out to be 39 ± 15%.

Consider `CCN1CCC(CC(=O)Nc2n[nH]c3nnc(-c4cccc(F)c4F)cc23)CC1`, for which the growth inhibition was determined as 7 ± 6.8%.

Turning to `CCCN1CCC=C(c2ccc(Nc3nc(Nc4ccccc4C(N)=O)c4cc[nH]c4n3)c(C)c2)C1`, the growth inhibition was -7.58 ± 1.9%.

As to `COc1cc2ncnc(Nc3cccc(Cl)c3)c2cc1OC` [AG-1478 (Tyrphostin AG-1478)], the growth inhibition turned out to be 31.5 ± 11%.

Regarding `CCc1cc(Nc2nccc(-c3c(-c4ccc(OC)c(C(=O)Nc5c(F)cccc5F)c4)nc4ccccn34)n2)c(OC)cc1N1CCC(N2CCN(S(C)(=O)=O)CC2)CC1`, the growth inhibition was 24.5 ± 8%.

For the compound `CCn1c(N)c(C(=O)NC)c(=O)c2ccc(C#CC(C)(O)COC)nc21` (stereo not drawn), the growth inhibition worked out at 2.07 ± 6.6%.

Take `CC(C)(CO)CNC(=O)c1ccc2c(c1)/C(=N/Nc1ccc(S(N)(=O)=O)cc1)C(=O)N2`: the growth inhibition is -13.4 ± 16%.

On to `CNC(=O)c1nn(C)c2c1C(C)(C)Cc1cnc(Nc3ccc(N4CCN(C)CC4)cc3)nc1-2`, for which the growth inhibition was found to be 20.7 ± 8.5%.

As to `COc1cccc(-n2ncc3c(N/N=C/c4ccc(F)cc4)ncnc32)c1`, the growth inhibition is -3.41 ± 1%.

As for `COc1ccc(-c2nn3ncccc3c2-c2ccnc(Nc3ccc(Cl)c(C(F)(F)F)c3)n2)cc1`, the growth inhibition was -8.69 ± 0.94%.

`CCN(CC)CCNC(=O)c1c(C)[nH]c(/C=C2\C(=O)Nc3ccc(F)cc32)c1C` [Sunitinib Malate (Sutent)]: the growth inhibition is 73.6 ± 12%.

Consider `CCS(=O)(=O)c1ccc(OC)c(Nc2ncc(-c3cccc(-c4ccccc4F)c3)o2)c1`, for which the growth inhibition is 2.03 ± 2.4%.

In the case of `NC(=O)Cc1ccccc1Oc1nccc(-c2c(-c3ccc(F)cc3)ncn2C2CCNCC2)n1`, the growth inhibition is -2.82 ± 0.75%.

Consider `CCn1c(-c2nonc2N)nc2cncc(C(=O)N3CC[C@H](N)C3)c21`, for which the growth inhibition came out at 7.57 ± 2.1%.

In the case of `Cc1ccc(C(=O)Nc2ccc(CN3CCN(C)CC3)c(C(F)(F)F)c2)cc1C#Cc1cnc2cccnn12`, the growth inhibition worked out at 94.4 ± 3.5%.

Consider `NS(=O)(=O)c1cccc(-c2cc3ccncc3cc2OCc2ccccc2)c1`, for which the growth inhibition turned out to be 8.53 ± 3.9%.

Turning to `COc1ccc(-c2coc3ncnc(N)c23)cc1`, the growth inhibition was 8.14 ± 12%.

With `COc1ccc(-c2ccc3c(NC(=O)C4CC4)n[nH]c3n2)cc1`, the growth inhibition is -7.27 ± 8.3%.

For the compound `Nc1ccc(C(=O)Nc2cccc(-c3nc(N4CCOCC4)c4oc5ncccc5c4n3)c2)cn1`, the growth inhibition was 31.1 ± 1.6%.

As for `CC(C)c1cnn2c(NCc3ccccc3)cc(NCCCCCCN)nc12`, the growth inhibition came to 102 ± 5.9%.

As to `CN1CCC(n2cnc(-c3ccc(F)cc3)c2-c2ccnc(Nc3ccccc3)n2)CC1`, the growth inhibition is -8.92 ± 3.6%.

For `NC1(Cc2ccc(Cl)cc2)CCN(c2ncnc3[nH]ccc23)CC1`, the growth inhibition was 35 ± 20%.

With `COc1ccccc1Nc1ncc(-c2ccccc2)o1`, the growth inhibition stood at 1.22 ± 3.5%.

On to `O=C(NC1CCNCC1)c1n[nH]cc1NC(=O)c1c(Cl)cccc1Cl`, for which the growth inhibition amounted to 13.4 ± 5.9%.

For the compound `COc1cc(Nc2ncc(F)c(Nc3ccc4c(n3)N(COP(=O)(O)O)C(=O)C(C)(C)O4)n2)cc(OC)c1OC`, the growth inhibition amounted to 10.1 ± 12%.
